mHTT CaM bind: disrupts binding of mutant huntingtin to calmodulin | P42858 | AlphaScreen His-mHTT/GST-CaM binding, luminescence | AID 1671202 | 190,000 tested, 3.6% active | inhibition, % at 15 µM
Pf apPOL inh: Pf-apPOL DNA polymerase inhibition; Recombinant Pf-apPOL, molecular beacon fluorescence, 1.5 h; inhibition, % at 10 µM; 210,000 tested, 0.25% active
Numbers stand for hits; n = inactive; x = no result given. The entries come from a sample that favours hits as a whole. Rule as the data show it: active = inhibition above about 50%; inactive = the rest.

SMILES	mHTT CaM bind	Pf apPOL inh
COc1ccc(C2CC(=O)Oc3c(C(CCN4CCN(c5ccccc5)CC4)c4ccc(N(C)C)cc4)c(OC)cc(OC)c32)cc1 (stereo unspecified)	73	n
O=C1c2ccccc2C(=O)c2c1cccc2S(=O)(=O)Nc1ccc(Cl)cc1	70	n
CC(C)C1C(=O)N(Cc2cn(CCC3OCCO3)nn2)CCS(=O)(=O)N1Cc1ccc(-c2ccc(F)cc2)cc1 (stereo unspecified)	53.3	n
COc1cccc(/C=C2/SC(=Nc3ccccc3Cl)NC2=O)c1	52	n
O=C(NC1CCCC1)C(=O)N1CCN(C(c2ccccc2)c2ccccc2)CC1	n	n
O=C1/C(=C/c2ccc(O)cc2)CC/C1=C\c1ccc(O)cc1	n	n
CC(C)Cn1c(CC2CCN(C(=O)c3n[nH]c4ccccc34)C2)nc2cccnc21 (stereo unspecified)	n	n
CC1C(=O)N(Cc2cn(CCC3OCCO3)nn2)CCS(=O)(=O)N1Cc1ccc(-c2ccc(Cl)c(Cl)c2)cc1 (stereo unspecified)	95.5	n
CCOc1ccc(NC(=O)c2cc3n(n2)C(C(F)(F)F)CC(c2ccc4c(c2)OCO4)N3)cc1 (stereo unspecified)	n	n
Cc1cccc([C@H]2[C@@H]3C=CC(C)C[C@@H]3C(=O)N2Cc2ccccc2)c1 (stereo partly specified)	66	n
CCCC1CCC2(CCCN2CCOC(=O)Nc2cccc(Cl)c2)CC1 (stereo unspecified)	95	n
COc1ccccc1N1CCN(C(=O)c2ccccc2F)CC1	n	n
COc1ccc(C(=O)N2CC(=O)Nc3ccc(C)cc3C2c2ccc(F)cc2)cc1OC (stereo unspecified)	n	n
O=C(CC1CC1)NC1CCc2[nH]c3ccc(Cl)cc3c2C1 (stereo unspecified)	88	n
CCCCNC(=O)c1c(Cl)nc(Cl)c(Cl)c1C	n	n
O=C(Nc1ccc(NC(=O)c2ccc(-c3ccc(Cl)cc3Cl)o2)cc1)c1ccco1	n	n
Cc1ccn2cc(CNS(=O)(=O)c3ccc(-c4ccccc4)cc3)nc2c1	n	n
CCCCN(C)C(=O)c1cc2c(n1C)CCN(Cc1cccc(F)c1)C2	n	n
Oc1ccc(-c2[nH]ncc2Oc2ccccc2)c(O)c1O	100	n
CC(=O)N1CCc2sc(C(=O)NCc3cccc(Br)c3)cc2C1	56.4	n
Cn1nc([N+](=O)[O-])nc1-n1cnc2ccccc21	n	n
Cc1nnc(-c2ccccc2)n1-c1ccc([N+](=O)[O-])cc1	n	n
O=C(NC(Nc1ccc(Br)cc1)C(=O)c1ccccc1)c1cccs1 (stereo unspecified)	63.0	n
Cc1ccc(CNC(=O)C2(C)CCCN(C(=O)NCc3ccccc3)C2)cc1 (stereo unspecified)	n	n
COc1ccc(C=C2Oc3c(ccc4c3CN(Cc3ccccn3)CO4)C2=O)c(OC)c1OC	n	n
SMILES	mHTT CaM bind	Pf apPOL inh
OC(C#CC(O)(c1ccccc1)c1ccccc1)c1ccccc1F (stereo unspecified)	n	88
O=S(=O)(NCC1CCN(S(=O)(=O)c2ccc(F)cc2)CC1)c1ccc(F)cc1	n	n
CCn1c(C(=O)NCc2ccccc2F)cc2sc(C)cc21	n	n
COc1cccc(Oc2c(C(F)(F)F)oc3c(CN(C)C)c(O)ccc3c2=O)c1	n	n
C=CCN1C(=O)C(O)(CC(=O)c2ccc([N+](=O)[O-])cc2)c2ccccc21 (stereo unspecified)	n	n
Cc1ccc(CNC(=O)C2c3ccccc3CCN2C(=O)C2CC2)cc1 (stereo unspecified)	n	n
O=C(c1ccc(S(=O)(=O)N2CCCCC2)cc1)N1CCN(c2ccccc2)CC1	100	n
CCCC1(CO)CCCN1C(=O)c1ccc2cc[nH]c2c1 (stereo unspecified)	55.4	n
COc1ccc(C2C(C#N)=C(N)Oc3n[nH]c(-c4ccccn4)c32)c(OC)c1OC (stereo unspecified)	n	n
COc1ccc(-c2nc3cccnc3n2C2CCN(C(=O)Nc3cccc(OC)c3)C2)cc1 (stereo unspecified)	n	n
O=C(O)CC(C(=O)O)c1ccco1 (stereo unspecified)	n	x
O=C(c1ccccn1)N1CCCN(C2CCN(CC3CC3)C2=O)CC1 (stereo unspecified)	n	n
COc1ccc(N=Cc2cc(I)cc(C)c2O)cc1Cl	n	n
N#CC1=C(SCC(=O)Nc2ccccc2Cl)NC(=O)CC1c1ccccc1F (stereo unspecified)	n	n
CSc1nnc2c(n1)OC(c1ccncc1)Nc1ccc(Br)cc1-2 (stereo unspecified)	54.0	n
COc1ccccc1NC(=O)c1cc(S(=O)(=O)N2CCOCC2)ccc1F	n	n
CS(=O)(=O)N1CCN(C(=O)c2ccco2)CC1	n	n
COc1cc(/C=C2/C(=O)N(c3cccc(Cl)c3)N=C2C)cc(Br)c1O	78	n
CN(C)C(C)(C)C#CC(O)(c1ccccc1)c1ccccc1	n	n
CC(=O)Nc1nc(-c2ccc(C)cc2)c(-c2ccccc2)s1	n	n
O=C(Nc1ncn[nH]1)c1cc(-c2ccccc2)nc2ccccc12	n	n
CN1CCc2c(sc3c2C(=O)NC(c2ccc(COc4ccc(Cl)c(Cl)c4)o2)N3)C1 (stereo unspecified)	81.0	n
COc1ccc(OC)c(NC(=O)c2cc(S(=O)(=O)N3CCCC3)ccc2F)c1	n	n
